PPARg SRC-3 ag = PPARgamma agonists recruiting SRC-3 coactivator, primary screen, biochemical. Peroxisome proliferator-activated receptor gamma (Homo sapiens), P37231. biochemical PPARgamma/SRC-3 coactivator recruitment assay. activation, % at 8 µM. 200,000 compounds, 0.26% hits. AID 731, 2007; in the data active means activation above about 23%;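 further: 0% = DMSO and 100% = reference agonist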
Target sequence (P37231 whole entry, looked up): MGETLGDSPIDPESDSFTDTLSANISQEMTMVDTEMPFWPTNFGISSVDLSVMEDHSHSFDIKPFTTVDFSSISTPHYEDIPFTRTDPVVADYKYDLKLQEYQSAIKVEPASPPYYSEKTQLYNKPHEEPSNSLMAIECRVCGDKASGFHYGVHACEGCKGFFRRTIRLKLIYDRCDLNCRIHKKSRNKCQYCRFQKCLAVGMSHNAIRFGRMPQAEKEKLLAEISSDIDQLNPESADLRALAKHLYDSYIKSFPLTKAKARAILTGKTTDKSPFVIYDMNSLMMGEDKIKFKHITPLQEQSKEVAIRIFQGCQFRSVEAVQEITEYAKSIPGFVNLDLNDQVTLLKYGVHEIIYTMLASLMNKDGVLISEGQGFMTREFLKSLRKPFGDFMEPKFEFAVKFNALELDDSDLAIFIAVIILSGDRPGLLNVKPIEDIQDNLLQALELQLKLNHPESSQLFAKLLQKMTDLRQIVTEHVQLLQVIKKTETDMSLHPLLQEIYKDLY
TR-FRET SRC-2 ct = TR-FRET signal artefacts, primary screen, artefact control for PPARgamma SRC-2 agonist project, biochemical; 200,000 compounds, 0.4% hits; AID 1049, 2008; TR-FRET ratio at 8 µM; TR-FRET artefact counter-screen; hits give high values
PPARg SRC-1 ag = PPARgamma agonists recruiting SRC-1 coactivator, primary screen, biochemical | activation, % at 8 µM | 200,000 compounds, 0.41% hits | PPARgamma-SRC-1 coactivator recruitment biochemical assay | Peroxisome proliferator-activated receptor gamma (Homo sapiens), P37231 | AID 631, 2007; in the data active means activation above about 19%;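 further: 0% = DMSO and 100% = reference agonist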
PPARg SRC2 recr = agonists of PPARg-SRC-2 recruitment, primary screen, biochemical, HTS | Peroxisome proliferator-activated receptor gamma (Homo sapiens), P37231 | PPARgamma LBD-SRC-2 recruitment | activation, % at 8 µM | 200,000 compounds, 0.34% hits | AID 1032, 2008; in the data active means activation above about 22%;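 further: 0% = vehicle and 100% = reference agonist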
SRC1 TRFRET art = TR-FRET detection interference compounds, primary screen, artefact control for PPARgamma SRC-1 recruitment agonists, biochemical, TR-FRET emission ratio; AID 1051, 2008; 99,000 compounds, 0.34% hits; TR-FRET detection artefact counter-screen; hits give high values; TR-FRET ratio at 8 µM; in the data active means TR-FRET ratio above about 2300
SRC3 TRFRET art = TR-FRET detection interference compounds, artefact control for PPARgamma SRC-3 recruitment agonists, biochemical, TR-FRET ratio; TR-FRET artefact counter-screen, PPARgamma/SRC-3 format; hits give high values; TR-FRET ratio at 8 µM; 99,000 compounds, 0.39% hits
PPARg SRC2 conf = agonists of PPARgamma SRC-2 coactivator recruitment, confirmation, biochemical, HTS; shares compounds with PPARg SRC-3 ag; 790 compounds, 52% hits; biochemical SRC-2 recruitment by PPARgamma; activation, % at 8 µM; in the data active means activation above about 22%;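 further: 0% = vehicle alone and 100% = reference agonist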
PPARg SRC1 ag = PPARgamma agonists recruiting SRC-1 coactivator, confirmation, biochemical; activation, % at 8 µM; AID 1300, 2008; shares compounds with PPARg SRC-3 ag; PPARgamma–SRC-1 coactivator recruitment biochemical assay; 790 compounds, 43% hits; in the data active means activation above about 20%;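 further: 0% = vehicle wells and 100% = reference agonist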
PPARg SRC3 conf = PPARgamma-driven SRC-3 coactivator recruitment agonists, confirmation, biochemical; biochemical PPARgamma-SRC-3 coactivator recruitment, agonist mode; activation, % at 8 µM; shares compounds with PPARg SRC-3 ag; AID 1301, 2008; 790 compounds, 29% hits; in the data active means activation above about 24%;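 further: 0% = vehicle wells and 100% = reference agonist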
Active calls of the source: *; / = no result shown. Hits are enriched below; roughly 0.84% of the tested compounds scored in any of these assays. Unless noted, no stated cut-off is given here; in the data, active means TR-FRET ratio above about 2000; inactive means the rest.

SMILES	PPARg SRC-3 ag	TR-FRET SRC-2 ct	PPARg SRC-1 ag	PPARg SRC2 recr	SRC1 TRFRET art	SRC3 TRFRET art	PPARg SRC2 conf	PPARg SRC1 ag	PPARg SRC3 conf
O=C(NCc1ccccn1)c1cc(-c2ccccc2)nc2ccccc12	-3.4	1426	-4.3	6.5	1648	1462	/	/	/
N#Cc1c(SCC(=O)O)nc(-c2ccccc2)c2c1CCCC2	30.2*	1727	17.4	10.9	/	/	13.6	11.3	9.1
CCCCNc1c(N)n(CC(C)C)c(=O)[nH]c1=O	5.0	1552	2.9	6.8	1839	1716	/	/	/
COCCCNc1oc(-c2cccs2)nc1S(=O)(=O)c1ccc(C)cc1	32.5*	1478	14.7	-1.8	1713	1632	1.5	14.0	15.7
Cc1ccc(S(=O)(=O)NCC(=O)OCC(=O)c2cccs2)cc1	-1.8	1454	-0.8	-2.8	/	/	/	/	/
Cc1cc(SCC(=O)c2ccc3c(c2)OCO3)nc2ccccc12	43.5*	3038*	20.0*	37.1*	/	/	70.0*	57.5*	47.1*
Cc1ccc(-n2c(-c3ccccc3)n[nH]c2=S)cc1	27.2*	2299*	19.6*	35.5*	/	/	35.4*	27.5*	25.7*
COc1ccc(C(=O)NCc2nnc(SC)n2Cc2ccccc2)cc1	-0.3	1548	0.3	-0.1	1785	1600	/	/	/
CCOC(=O)c1sc(=S)n(-c2ccccc2)c1SC	3.3	1626	-2.8	-1.1	/	/	/	/	/
O=C(Nc1ccc2nc(-c3cccs3)[nH]c2c1)c1cccs1	0.8	1449	-2.1	-0.9	/	/	/	/	/
CCCCCCCn1c(C)nnc1-c1cnn(C)c1N	-1.5	1831	3.7	6.7	1753	1615	/	/	/
Cc1nn(Cc2ccccc2Cl)c(C)c1C(=O)NCCN1C(=O)S/C(=C\c2ccccc2)C1=O	22.9*	1519	23.2*	18.4	1779	1547	5.9	21.8*	13.8
CCOC(=O)c1c(NC(=O)CSc2nnc(-c3c[nH]c4ccccc34)n2CCOC)sc2c1CCCCC2	8.3	1477	-0.9	0.1	1650	1556	/	/	/
CCOC(=O)C(NC(=O)c1ccc(OC)cc1)(N1CCCC1=O)C(F)(F)F (centres undefined)	1.6	1608	9.6	7.5	1823	1793	/	/	/
Cc1nnc(NC(=O)CSc2ccc(-c3ccccn3)nn2)s1	1.1	1572	6.4	-6.9	1830	1566	/	/	/
CCOc1cc(C2C(C#N)=C(N)SC(N)=C2C#N)ccc1OCCN1CCOCC1	46.3*	2438*	30.3*	36.5*	/	/	-2.0	-0.4	1.2
Cc1ccc(C=Nc2ccc(N(C)C)cc2)o1	101.9*	3126*	65.2*	101.6*	/	/	1.3	-3.2	-0.9
COCCNc1oc(-c2cccs2)nc1S(=O)(=O)c1ccc(C)cc1	4.9	1626	3.7	-3.6	1747	1609	/	/	/
CC(/C=N/NC(=O)c1sc(N)nc1C)=C\c1ccccc1	5.6	1704	8.4	8.2	1672	1643	/	/	/
COc1ccc(CSCC(=O)N/N=C/c2ccc(OCC(=O)NCc3ccco3)cc2)cc1	4.6	1647	6.9	-0.7	/	/	/	/	/
Cc1cc(C(=O)OCC(=O)c2ccc(Br)s2)no1	123.1*	2269*	65.0*	89.7*	/	/	54.0*	34.2*	39.3*
Cc1ccc(/C=N/Nc2ccc3ccccc3n2)o1	15.5	1767	22.2*	14.3	1804	1637	6.8	1.1	3.9
C=CCNC(=S)NS(=O)(=O)c1cccs1	5.2	1575	3.7	14.9	1845	1720	/	/	/
CN1CCc2nc3sc(C(=O)NCc4ccccc4)c(N)c3cc2C1	15.9	1733	13.4	23.6*	2218	1839	5.8	5.7	6.6
COCc1cc(C)nc2sc3c(=O)oc(C)nc3c12	3.3	1809	19.5*	12.6	/	/	6.8	1.6	1.4
SMILES	PPARg SRC-3 ag	TR-FRET SRC-2 ct	PPARg SRC-1 ag	PPARg SRC2 recr	SRC1 TRFRET art	SRC3 TRFRET art	PPARg SRC2 conf	PPARg SRC1 ag	PPARg SRC3 conf
N=c1c(C(=O)NCC2CCCO2)cc2c(=O)n3ccccc3nc2n1Cc1cccnc1 (centres undefined)	3.3	1820	9.0	4.7	1929	1701	/	/	/
CC(Nc1ccc(Br)cn1)c1cc(Cl)ccc1O (centres undefined)	51.8*	1617	77.9*	36.6*	/	/	32.9*	50.8*	41.1*
CCOc1ccc(NC(=O)Nc2cc(-c3ccccc3)sc2C(=O)OC)cc1	-0.7	1494	4.9	1.4	1837	1594	/	/	/
COc1ccc2cc3[n+](cc2c1OC)CCc1cc2c(cc1-3)OCO2	-1.8	1423	12.9	24.7*	1819	1328	7.2	7.0	4.8
Cc1ccc(N=Cc2sc(O)c3ccccc23)cc1	19.2	1560	25.1*	28.8*	/	/	-3.8	-2.5	-0.5
CC[n+]1ccc(/C=C/c2ccc(N(C)C)cc2)c2ccccc21	124.8*	4436*	149.3*	109.2*	4146*	4546*	159.9*	119.0*	105.0*
Cc1nnc(N2C(=O)C(O)=C(C(=O)c3ccco3)C2c2ccc(C(C)C)cc2)s1 (centres undefined)	10.1	2173*	26.9*	32.6*	2626*	2243*	19.0	12.4	10.5
O=C(CNC(=O)c1cccs1)OCC(=O)c1ccc2ccccc2c1	2.7	1722	-4.7	10.1	/	/	/	/	/
Cn1cccc1/C=C(/C#N)c1ccc(F)cc1	-0.5	1709	6.9	-1.3	1818	1606	/	/	/
CC(=O)Nc1ccc(NC(=O)CC2Nc3cccc4cccc(c34)NC2=O)cc1 (centres undefined)	25.8*	1572	6.0	10.5	/	/	9.6	12.4	7.0
O=C(c1cc2c(s1)-c1ccccc1OC2)N1CCN(c2ccccc2)CC1	11.1	2061*	19.4*	20.9	/	/	21.5	18.9	11.8
CCn1c(=O)cc(SCC(=O)Nc2ccc3c(c2)OCO3)c2ccccc21	32.2*	2330*	23.8*	47.4*	/	/	44.1*	31.6*	29.4*
O=C(Nc1ccc(-c2nc3ccc(NC(=O)c4cccs4)cc3[nH]2)cc1)c1cccs1	11.6	1552	20.7*	27.4*	/	/	10.7	1.4	4.6
CCN(C(=O)COC(=O)c1cc(-c2cccc3ccccc23)nc2ccccc12)C1CCS(=O)(=O)C1 (centres undefined)	10.4	1710	11.4	22.2*	2115	2078*	9.6	7.5	5.4
CC(=O)Nc1nc(CCN2C(=O)c3ccccc3C2=O)cs1	-2.6	1545	-1.3	1.0	1628	1411	/	/	/

Source: PubChem BioAssay
